Screening data: PubChem BioAssay, Broad Institute
C diff growth: C. difficile growth inhibitors, primary screen, HTS. Clostridium difficile clinical isolate growth, OD600, 24 h; hits give low values. growth activity, negative = inhibition, % at 16 µg/mL (by protocol). 0.25% of 86,000 active. AID 1259249, 2017;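 active = mean growth activity at or below -80% and every replicate also at or below -80%; inconclusive = mean at or below -80% but some replicate above -80%; inactive = mean growth activity above -80%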;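 note: 0% = DMSO wells and -100% = levofloxacin 16 µg/mL wells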
T cruzi growth-1: T. cruzi intracellular proliferation inhibitors, primary screen, cell-based, beta-gal Tulahuen parasites, NIH3T3 host, luminescence. T. cruzi beta-gal in NIH3T3, GalScreen luminescence, 90 h. inhibition, % at 8.34 µM. 5.9% of 77,000 active;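 active = mean inhibition above about 93%, with at least 55% of replicates each passing it, limit read from the data, passing the limit was not always enough; inconclusive = only one of those two conditions holds; inactive = neither condition holds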
Pf Dd2 inh: P. falciparum Dd2 growth inhibitors, primary screen, SYBR Green fluorescence, single dose replicates | 72 h; hits give low values | AID 1159554, 2015 | activity change, % at 10 µM | 2.3% of 94,000 active; in the data active = activity change below about -80%; inconclusive = no clear call, values can overlap the other calls
T cruzi growth-2: T. cruzi intracellular proliferation inhibitors, confirmation, cell-based, NIH3T3 host, beta-gal parasite, luminescence, cherry-pick; shares compounds with T cruzi growth-1; T. cruzi beta-gal in NIH3T3, GalScreen luminescence, 90 h; inhibition, % at 8.35 µM; 72% of 5,600 active;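 active = mean replicate inhibition above about 95% and at least 55% of replicates individually reaching it, limit read from the data; inconclusive = only one of the two criteria is met; inactive = neither criterion is met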
T cruzi growth-3: inhibitors of intracellular T. cruzi replication, confirmation, NIH3T3 host cells, beta-gal parasites, cherry-pick, set 2 | 21% of 5,600 active | shares compounds with T cruzi growth-1 | T. cruzi beta-gal in NIH3T3, GalScreen luminescence, 90 h | AID 651740, 2012 | inhibition, % at 2.09 µM;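 active = mean inhibition above about 95%, with at least 55% of replicates also reaching it, limit read from the data; inconclusive = meets just one of the two conditions; inactive = meets neither condition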;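 note: plate controls were neutral control median for no effect and positive control median for full effect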
3T3 cytotox: cytotoxicity in mouse NIH/3T3 fibroblasts, confirmation, cytotoxicity control for T. cruzi proliferation inhibitor project, cell-based, cherry-pick, single point; NIH/3T3 viability, CellTiter-Glo ATP luminescence, 90 h; cytotoxicity (signal decrease), % at 8.35 µM; shares compounds with T cruzi growth-1; 14% of 5,600 active;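 active = mean signal decrease across replicates above about 35% based on untreated-well scatter, with enough replicates individually passing, limit read from the data; inconclusive = no rule stated though some were filed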;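 note: 0% = median of neutral control wells and 100% = median of positive control wells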
3T3 cytotox 2: NIH/3T3 fibroblast cytotoxicity, confirmation, cytotoxicity control, cell-based, cherry-pick, single point, set 2; shares compounds with T cruzi growth-1; NIH/3T3 viability, CellTiter-Glo ATP luminescence, 90 h; inhibition, % at 24.9 µM; 56% of 5,600 active;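 active = mean loss of cell viability signal at or above a set limit, and enough replicates individually reaching it; inconclusive = meets only the mean limit or only the replicate share; inactive = meets neither condition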;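 note: 0% = median of neutral control wells and 100% = median of positive control wells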
An asterisk follows results filed as active; ? = inconclusive; · = not tested or not shown. A selection: hits, their analogues and other compounds. The true share with any hit is near 6.8%.

SMILES	C diff growth	T cruzi growth-1	Pf Dd2 inh	T cruzi growth-2	T cruzi growth-3	3T3 cytotox	3T3 cytotox 2
COCCNC(=O)C[C@H]1C[C@@H]2c3cc(NC(=O)c4ccc5c(c4)OCO5)ccc3O[C@@H]2[C@H](CO)O1	7	·	12	·	·	·	·
C[C@@H]1CN([C@H](C)CO)C(=O)c2cc(NS(=O)(=O)c3cn(C)cn3)ccc2O[C@@H]1CN(C)C(=O)NC1CCCCC1	·	69	27	·	·	·	·
C[C@@H](NC(=O)[C@H]1[C@H](CO)[C@H]2Cn3c(ccc(-c4ccccc4)c3=O)[C@H]2N1C)c1ccccc1	2	50	3	·	·	·	·
Cc1noc(C)c1S(=O)(=O)N(C)C[C@@H]1OCCCC[C@@H](C)Oc2ccc(NS(=O)(=O)c3ccc(F)cc3)cc2C(=O)N([C@H](C)CO)C[C@H]1C	-10	?	-66	44	57	-19	-19
CCC(=O)N1CCCCN2[C@H](C1)[C@H](c1ccc(/C=C/c3ccccc3)cc1)[C@@H]2CO	-1	105*	-3	78	14	25	103*
CNC[C@H]1Oc2ccc(NC(=O)Cc3ccccc3)cc2C(=O)N([C@H](C)CO)C[C@@H]1C	2	-2	7	·	·	·	·
COc1ccc2c3c(n(C)c2c1)[C@H](CO)N(C(=O)Nc1ccc(F)cc1)CC31CN(S(=O)(=O)c2cccs2)C1	·	·	7	·	·	·	·
CCNC(=O)[C@@H]1[C@@H](CO)[C@@H]2Cn3c(ccc(C4=CCCC4)c3=O)[C@@H]2N1C(=O)CC1CC1	1	?	8	55	18	0	-11
CCS(=O)(=O)Nc1ccc2c(c1)C(=O)N(C)C[C@H](OC)[C@H](C)CN(Cc1ccccn1)[C@H](C)CO2	·	99*	32	-3	-18	-3	19
C[C@H]1CN([C@@H](C)CO)C(=O)c2cc(NC(=O)CCCCCC(=O)Nc3ccccc3N)ccc2O[C@H]1CN(C)Cc1ccc(C(F)(F)F)cc1	0	90	-25	·	·	·	·
C[C@H](CO)N1C[C@H](C)[C@H](CN(C)Cc2ccc(C(=O)O)cc2)OCCCC[C@H](C)Oc2ccc(NC(=O)Nc3cccc4ccccc34)cc2C1=O	1	29	9	·	·	·	·
C[C@@H]1CCCCO[C@@H](CN(C)Cc2ccc(C(=O)Nc3ccccc3N)cc2)[C@@H](C)CN([C@H](C)CO)C(=O)c2cc(NS(=O)(=O)c3ccc(F)cc3)ccc2O1	1	·	-77	·	·	·	·
COc1ccc(NC(=O)N(C)C[C@H]2OCCCC[C@H](C)Oc3ccc(NC(=O)Nc4ccc(C(F)(F)F)cc4)cc3C(=O)N([C@H](C)CO)C[C@@H]2C)cc1	-1	?	-4	·	·	·	·
O=C(C[C@@H]1C[C@@H]2c3cc(NS(=O)(=O)c4ccccc4)ccc3O[C@@H]2[C@H](CO)O1)N1CCCCC1	-8	104*	-3	64	2	21	18
C[C@H]1CN([C@@H](C)CO)C(=O)c2cc(C#Cc3ccccc3F)cnc2O[C@@H]1CN(C)S(=O)(=O)c1ccccc1F	-11	115*	-44	111*	76	26	43*
O=C(NCCc1ccncc1)[C@@H]1[C@@H](CO)[C@@H]2Cn3c(ccc(-c4ccncc4)c3=O)[C@H]1N2	-5	61	-13	·	·	·	·
C[C@@H]1CN([C@H](C)CO)C(=O)c2cccc(NC(=O)c3nc4ccccc4s3)c2O[C@H]1CN(C)C(=O)Nc1ccc(C(F)(F)F)cc1	-5	93*	-86*	?	?	19	50*
CS(=O)(=O)N1[C@H](C#N)[C@H](c2ccccc2-c2ccccc2)[C@@H]1CO	-17	·	-27	·	·	·	·
Cc1noc(C)c1S(=O)(=O)N(C)C[C@@H]1OCCCC[C@H](C)Oc2ccc(NC(=O)c3ccccc3)cc2C(=O)N([C@H](C)CO)C[C@H]1C	2	33	-65	·	·	·	·
COc1ccc2c3c([nH]c2c1)[C@H](CO)N(Cc1ccccc1F)CC31CN(C(=O)C2CCOCC2)C1	0	·	-56	·	·	·	·
CN1c2ccc(-c3ccc(F)cc3)cc2[C@@H]2[C@@H](CCN2C(=O)c2ccccn2)[C@H]1CO	-6	35	-7	·	·	·	·
C[C@@H]1CCCCO[C@@H](CN(C)C(=O)Nc2ccc(C(F)(F)F)cc2)[C@H](C)CN([C@H](C)CO)C(=O)c2cc(NC(=O)Nc3cccc4ccccc34)ccc2O1	-13	100*	-79	107*	102*	-6	5
C/C=C/c1ccc([C@@H]2[C@H](CO)N(CCC(F)(F)F)C23CN(C(C)=O)C3)cc1	-4	·	-1	·	·	·	·
CCC(=O)N1[C@@H]2CN(S(=O)(=O)c3ccccc3C)c3ccccc3[C@@H]2[C@@H]1CO	2	10	-42	·	·	·	·
Cc1ccc(S(=O)(=O)Nc2ccc3c(c2)C(=O)N([C@H](C)CO)C[C@H](C)[C@@H](CN(C)S(=O)(=O)c2ccc(C)cc2)OCCCC[C@H](C)O3)cc1	·	98*	-67	97*	54	75*	59*
SMILES	C diff growth	T cruzi growth-1	Pf Dd2 inh	T cruzi growth-2	T cruzi growth-3	3T3 cytotox	3T3 cytotox 2
OC[C@H]1[C@H](c2ccc(C#CC3CC3)cc2)[C@H]2CN(CCC(F)(F)F)CCCCN21	19	98*	1	111*	32	34	106*
Cc1ccc(-c2ccc3c(c2)O[C@@H](CN(C)C(=O)C2CCCCC2)[C@H](C)CN([C@H](C)CO)S3(=O)=O)cc1	·	112*	-79	101*	87	21	107*
C[C@@H]1CN([C@@H](C)CO)S(=O)(=O)c2ccc(-c3ccccc3)cc2O[C@H]1CN(C)CC1CCCC1	9	96*	-78	97*	106*	58*	104*
CCC(=O)N1CC2(C1)CN(Cc1ccc(Cl)cc1)[C@H](CO)c1[nH]c3cc(OC)ccc3c12	7	·	?	·	·	·	·
CCC(=O)N1CC(=O)N2[C@H](CO)[C@@H](c3ccc(C#CCc4ccccc4)cc3)[C@@H]2C1	-15	·	-39	·	·	·	·
CC(C)NC(=O)N1CCCCN2[C@H](CO)[C@H](c3ccc(C#CC4CC4)cc3)[C@H]2C1	3	110*	-5	113*	55	8	66*
C[C@H](CO)N1C[C@H](C)[C@@H](CN(C)CC2CC2)Oc2ccc(NS(=O)(=O)c3cccs3)cc2C1=O	2	24	5	·	·	·	·
C[C@@H]1CN([C@@H](C)CO)C(=O)c2cc(NS(=O)(=O)c3ccc(Cl)cc3)ccc2O[C@@H]1CN(C)Cc1ccc(-c2ccccc2)cc1	17	?	20	?	58	82*	103*
